This is an account of results in PubChem BioAssay AID493012 (Sanford-Burnham Center for Chemical Genomics, 2011).

About 930 (0.28%) of roughly 330,000 compounds were called active.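 The calls were made as follows: active = inhibition of at least 40% at 20 µM, with no more than 30% in the related APOBEC3A deaminase screen; inactive = the rest.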 What follows is part of a selection rich in actives, with near analogues and random picks from the rest.

For this assay, the target named is DNA dC->dU-editing enzyme APOBEC-3G (Homo sapiens) (UniProt Q9HC16). The assay is described as follows: APOBEC3G DNA deaminase inhibitors, primary screen, biochemical, fluorescence, single-stranded DNA substrate, uHTS (AID 493012).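 Also: plate controls were DMSO wells with A3G for no effect and wells lacking A3G enzyme for full effect.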 To be noted: recombinant A3G, ssDNA deamination FAM/TAMRA fluorescence; at 20 µM; stronger effect = higher value.
DNA dC->dU-editing enzyme APOBEC-3G (Homo sapiens), sequence (Q9HC16 whole entry, looked up): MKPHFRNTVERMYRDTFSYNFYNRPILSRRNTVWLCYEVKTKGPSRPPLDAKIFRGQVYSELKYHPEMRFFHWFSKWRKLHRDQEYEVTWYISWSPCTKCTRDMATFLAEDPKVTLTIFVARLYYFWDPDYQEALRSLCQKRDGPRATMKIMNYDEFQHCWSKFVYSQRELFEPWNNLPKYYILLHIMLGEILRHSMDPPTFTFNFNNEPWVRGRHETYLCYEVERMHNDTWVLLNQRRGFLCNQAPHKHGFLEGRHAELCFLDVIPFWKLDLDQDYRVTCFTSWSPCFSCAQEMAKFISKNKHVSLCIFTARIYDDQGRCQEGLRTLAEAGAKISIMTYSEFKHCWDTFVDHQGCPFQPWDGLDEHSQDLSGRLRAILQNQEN
`COc1cc(C(=O)Nc2ncccc2C)ccc1OCC(=O)N1CCOCC1`: the inhibition was -6.99% (inactive). In the case of `Cc1cc(-c2n[nH]c(=S)n2-c2ccc(C)c(C)c2)no1`, the inhibition was 45.2% (active). Turning to `Cc1n[nH]c(=S)n1/N=C/c1ccc(Br)o1`, the inhibition was 40.4% (active). In the case of `O=C(Cc1ccsc1)N1CCN(S(=O)(=O)c2cc(C(F)(F)F)cc(C(F)(F)F)c2)CC1`, the inhibition was -3.29% (inactive). The same measure for `C/C=C(/C)C(=O)Nc1cccc(C2=NOC3(C2)C[C@@H](C(N)=O)N(C(=O)C2(C)CC2)C3)c1` (some centres undefined): -16% (inactive). Turning to `CC(=O)N1CC[n+]2c(-c3ccc([N+](=O)[O-])cc3)csc21`, the inhibition is 54.4% (active). For the compound `Cc1nnc(SCC(=O)NNC(=O)c2ccc(Cl)cc2)n1CC1CCCO1` (centres undefined), the inhibition was -0.693% (inactive). In the case of `Cc1ccccc1N1CC(C(=O)Nc2ccc3c(c2)OCO3)CC1=O` (centres undefined), the inhibition was -5.81% (inactive). Take `CCOC(=O)C1CCN(S(=O)(=O)c2cc(F)ccc2OC)CC1`: the inhibition is -1.04% (inactive). Turning to `CN(C)c1ccc(C(CNC(=O)c2ccc(F)cc2)c2c[nH]c3ccccc23)cc1` (centres undefined), the inhibition was -2.56% (inactive). On to `O=S(=O)(N/N=C\c1cccn1-c1ccccc1)c1ccc2ccccc2c1`, for which the inhibition is -6.33% (inactive).

For `O=C(NC(=S)Nc1ccc2oc(=O)ccc2c1)c1ccc(-c2cccc(Cl)c2Cl)o1`, the inhibition is -0.008% (inactive).

`COc1cccc(NC(=O)CSc2nnc(C3CCCCC3)n2N)c1`: the inhibition is -9.04% (inactive).

For the compound `COCCn1c(CN2CCC(Cc3ccccc3)CC2)nc2c1c(=O)n(C)c(=O)n2C`, the inhibition is -4.86% (inactive).

As for `Cc1cc(-c2ccccc2)nc(N2CCC(C(=O)NC34CC5CC(CC(C5)C3)C4)CC2)n1`, the inhibition is -9.15% (inactive).

Regarding `COc1cc(C2/C(=C(\O)c3ccc4c(c3)CC(C)O4)C(=O)C(=O)N2Cc2ccco2)ccc1O` (centres undefined), the inhibition was -3.83% (inactive). Regarding `S=c1[nH]nc(-c2ccco2)n1/N=C/c1ccccc1`, the inhibition is 44.3% (active). The same measure for `COc1ccc(O)c(C(=O)c2cnc3c(c2)c(-c2ccc(F)cc2)c(C#N)c(=O)n3C)c1`: -3.05% (inactive).

For `C/C(=C(\C#N)C(=O)NCCCN1CCOCC1)N(C)C`, the inhibition is -7.59% (inactive).

For the compound `COc1ccc(/C=N/NC(=O)C(C)N(c2ccc(OC)cc2)S(C)(=O)=O)cc1` (centres undefined), the inhibition was -4.56% (inactive).

Regarding `O=C1C=CC(=O)N1c1ccc(N2CCCCC2)cc1`, the inhibition was 56.8% (active). Turning to `COc1ccc(Cc2n[nH]c(=S)n2NC(=O)Nc2ccc(C)cc2)cc1`, the inhibition was 26.9% (inactive). Regarding `CCOc1ccc(-c2cn(S(=O)(=O)c3cccc4nsnc34)nc2N)cc1`, the inhibition is 0.75% (inactive). Then `CCCn1c(NC(=O)C23CC4CC(CC(O)(C4)C2)C3)nc2ccccc21`, with -2.56% (inactive).

As for `Cc1cc(C)n(C(=O)c2ccc(C)c(S(=O)(=O)N3CCOCC3)c2)n1`, the inhibition is 0.652% (inactive). For the compound `Brc1ccc(C2CC(c3ccccc3)=Nc3ccccc3N2)cc1` (centres undefined), the inhibition was -3.13% (inactive). As for `Cc1ncn(C23CC4CC(CC(O)(C4)C2)C3)n1`, the inhibition was -4.67% (inactive). For the compound `Cc1ccc(C(=O)c2c(NC(=O)c3ccccc3)sc(C)c2C)cc1`, the inhibition is 43.3% (active). On to `CCOc1ccc(C(=O)Nc2ccc(S(=O)(=O)Nc3cc(C)on3)cc2)cc1`, for which the inhibition is -9.24% (inactive). For `CCCc1nc2c(c(=O)c3ccccc3n2C)c(=O)n1C1CCCCCC1`, the inhibition was 2.29% (inactive). With `CC(C)(C)C(=O)c1cnc(Nc2ccccc2)s1`, the inhibition is 17.8% (inactive).

On to `COc1cccc(CN2CCN(Cc3ccc4cccc(F)c4n3)CC2CCO)c1` (centres undefined), for which the inhibition was -9.71% (inactive).

Take `COc1ccccc1-n1cn[nH]c1=S`: the inhibition is -7.32% (inactive).

Regarding `COc1ccccc1/C=C/C=N/n1c(-c2ccc(Cl)cc2Cl)n[nH]c1=S`, the inhibition is -7.26% (inactive).

Take `Cc1ccsc1/C=N/n1c(=S)[nH]nc(C)c1=O`: the inhibition was -0.898% (inactive). In the case of `COc1cc(/C=N/n2c(C)n[nH]c2=S)ccc1OCc1ccccc1`, the inhibition was 9.64% (inactive). Then `COc1ccc2c(C)cc3nnnn3c2c1`, with -2.56% (inactive); and `O=C(Cn1cnc([N+](=O)[O-])n1)NCCc1ccccc1`, with 61.5% (active); and `Cc1ccc(S(=O)(=O)N2CCC(Oc3ccc(-n4cnnn4)cc3)CC2)cc1`, with -1.49% (inactive). For `CCc1c(C)[nH]c(=S)c(C#N)c1C`, the inhibition was 40.3% (active). Turning to `CCOC(=O)C1=C(c2ccccc2)NC(=O)NC1c1cc(OCC)c(O)c([N+](=O)[O-])c1` (centres undefined), the inhibition is -2.96% (inactive). Take `Cc1ccc(S(=O)(=O)N2CCN(S(=O)(=O)N3CCOCC3)CC2)cc1`: the inhibition is -5.83% (inactive).

On to `COc1c(C(C)C)oc2cc3oc(=O)ccc3cc12`, for which the inhibition was -10.3% (inactive). Regarding `COc1cc(OC)c(NC(=O)C2CCCN2C(=O)OCc2ccccc2)cc1Cl` (centres undefined), the inhibition was -7.18% (inactive). `Cc1ccccc1-n1cc(CNC(=O)C2CCC(=O)N(C3CC3)C2)cn1` (centres undefined): the inhibition was -4.71% (inactive). Take `CCOc1ccc(NC(=O)Nc2cc(C)on2)cc1`: the inhibition was 65.3% (active). Turning to `COC(=O)c1c(C)[nH]c(C)c1-c1ccc([N+](=O)[O-])cc1`, the inhibition was -8.28% (inactive). As to `CCCc1nc2scc(-c3ccc(C)cc3)c2c(=O)n1N`, the inhibition is -7.79% (inactive). Then `Cn1c(=O)c2c(SCC(=O)NCC3CCCO3)nc(CC(C)(C)C)nc2n(C)c1=O` (centres undefined), with -3.25% (inactive); and `CN(c1ccccc1)S(=O)(=O)c1ccc(Cl)c(C(=O)NCCc2c[nH]c3ccccc23)c1`, with -7.53% (inactive).

As for `CCOc1cc(C(=S)N2CCOCC2)ccc1OS(=O)(=O)c1ccc(Br)cc1`, the inhibition was -3.84% (inactive). The same measure for `CCOc1ccc(Br)cc1S(=O)(=O)Nc1cccc(S(=O)(=O)N(CC)CC)c1`: -8.57% (inactive); for `Cc1ccc(S(=O)(=O)N(C)CC(=O)NCCc2c[nH]c3ccccc23)cc1`: 49.6% (active). Consider `Nc1nonc1-n1nnc(C(=O)N/N=C/c2ccc(Cl)cc2)c1-c1ccc2c(c1)OCO2`, for which the inhibition is 1.23% (inactive).

Turning to `O=C(COc1cc(Cl)c(Cl)cc1Cl)NC(=O)NC1CCCC1`, the inhibition is -1.68% (inactive). Take `COc1ccc2[nH]c(C(=O)N3CCN(C)CC3)c(C)c2c1`: the inhibition is -7.04% (inactive). On to `CCOC(=O)C1=C(C)Nc2sc(C(=O)c3ccc(Br)cc3)c(N)c2C1c1ccc(C(=O)OC)cc1` (centres undefined), for which the inhibition was -6.26% (inactive).

Regarding `CCOC(=O)C(Sc1ncc(C#N)c(N)n1)C(C)C` (centres undefined), the inhibition was 1.62% (inactive). In the case of `Cc1nc(Cl)c(C#N)c2c1CCCC2`, the inhibition is -4.63% (inactive). In the case of `CC(C)(C)NC(=O)Cn1cnc([N+](=O)[O-])n1`, the inhibition was -1.06% (inactive).

For the compound `O=c1[nH]n2c(-c3ccccc3)nc(O)c2c2ccccc12`, the inhibition was -3.66% (inactive). As for `O=c1[nH]c2ccccc2n2c(-c3ccccc3)nnc12`, the inhibition was 83.4% (active).

Regarding `CCOc1ccc(CN2CCN(Cc3ccc4cc(F)ccc4n3)CC2CCO)cc1` (centres undefined), the inhibition is -8.75% (inactive). For the compound `CC(=O)Nc1ccc(S(=O)(=O)NCCC(=O)N2CCN(c3ccccc3Cl)CC2)cc1`, the inhibition was -2.43% (inactive).

Regarding `CCOc1ccc(NC(=O)c2ccc(NC(=O)COC(=O)c3ccc(NC(=O)CC#N)cc3)cc2)cc1`, the inhibition was 66.2% (active). Then `CN(C)c1nc(NN)nc(Nc2ccc(F)cc2)n1`, with -0.168% (inactive). For `O=C(CSc1ncccn1)NCCc1ccccc1`, the inhibition is -0.062% (inactive). With `Cc1ccc(C)c(S(=O)(=O)Nc2cc(C)on2)c1`, the inhibition is -6.75% (inactive). On to `Cc1ccc(OCc2n[nH]c(=S)n2-c2ccccc2)cc1`, for which the inhibition was 9.43% (inactive). As to `Cc1nc([N+](=O)[O-])nn1C12CC3CC(CC(Br)(C3)C1)C2`, the inhibition is 59.1% (active). Take `COc1ccc(N2CC(C(=O)NCCS(=O)(=O)N3CCN(c4ccccc4)CC3)CC2=O)cc1` (centres undefined): the inhibition was -3.81% (inactive).

As for `CC(CN1CCCCC1)OC(=O)c1ccccc1Cl` (centres undefined), the inhibition was -6.81% (inactive).

In the case of `Cc1ccc(Sc2ccncc2S(N)(=O)=O)cc1`, the inhibition was -12.3% (inactive). Then `Cc1cccc(-n2c(N)c(C(=O)N3CCN(C)CC3)sc2=S)c1`, with 62.1% (active).

Take `Cc1ccc(NCc2n[nH]c(=S)n2-c2ccccc2)cc1Cl`: the inhibition is 10.6% (inactive).

As for `CCn1c(CN2C(=O)CSc3ccccc32)n[nH]c1=S`, the inhibition was 43.9% (active). Then `COC(=O)c1sccc1NC(=O)CC1C(=O)NCCN1C(=O)Nc1ccc(F)cc1F` (centres undefined), with -4.83% (inactive); and `CCOc1ccc(-c2n[nH]c(=S)n2/N=C/c2cc3c(cc2[N+](=O)[O-])OCO3)cc1`, with 1.59% (inactive); and `Cc1occc1-c1nnc(SCC(=O)NC2(C#N)CCCC2)n1C`, with -13.5% (inactive). `NC(=O)C1CCN(C(=O)c2ccc(F)c(S(=O)(=O)N3CCOCC3)c2)CC1`: the inhibition was -4.4% (inactive).

As to `CC(C)c1ccc(NC(=O)COC(=O)c2ccc(CN3CCCC3=O)cc2)cc1`, the inhibition was -5.19% (inactive). `N#Cc1c(Cl)nc(-c2cccnc2)nc1-c1ccccc1`: the inhibition was -2.3% (inactive). Regarding `Cc1ccc(-n2c(-c3ccc(Cl)cc3)n[nH]c2=S)cc1`, the inhibition was 11.5% (inactive).

For the compound `COC(=O)c1cccc(N(C(=O)c2ccco2)C(C(=O)NC2CCCC2)c2ccco2)c1` (centres undefined), the inhibition was 0.606% (inactive). For `CC1CCc2sc3nc(N4CCN(CCO)CC4)n4ncnc4c3c2C1` (centres undefined), the inhibition is -8.25% (inactive). Then `CCN(CC)CC(=O)Nc1sc2c(c1C(=O)c1ccccc1C)CCC2`, with 1.14% (inactive); and `CCC(C)(C)NC(=O)C1c2ccccc2Oc2ccccc21`, with -0.78% (inactive); and `Fc1ccc(Nc2nnns2)cc1`, with 48.9% (active). Consider `COc1ccc(NC(=O)c2oc3ccc(S(=O)(=O)N4CCOCC4)cc3c2C)cc1`, for which the inhibition was -7.26% (inactive). As to `O=c1c2ccccc2nnn1CSc1nc2sc3c(c2c(=O)n1CC1CCCO1)CCC3` (centres undefined), the inhibition is -0.082% (inactive). Regarding `Fc1ccccc1/C=N/n1c(-c2cccnc2)n[nH]c1=S`, the inhibition was 47.1% (active).

Take `Cc1ccc(NC(=O)CN(C)C(=O)c2ccc(Cl)c(S(=O)(=O)NCc3ccco3)c2)cc1`: the inhibition is -5.2% (inactive). For `COc1cccc(C(=O)CC(=O)C(=O)Nc2ccc([N+](=O)[O-])cc2C)c1`, the inhibition is 51.3% (active). Consider `CCC(=O)N(C)C(c1ccccc1Cl)c1nnnn1-c1c(C)cccc1C` (centres undefined), for which the inhibition was -7.17% (inactive).
